From PubChem BioAssay
Active and inactive are the calls of the source. Unless noted, the rule behind the calls is not given here.

How the values were obtained:
[1] = resazurin metabolic signal in HepG2 cells – cell-based, resazurin fluorescence, 24 h, PK04 Diversity Set, profiling panel (AID 1172); conditions: HepG2 viability, higher = more signal
[2] = budding yeast growth changes without added modifier – OD600, strain BY4716, 24 h, basal condition, primary screen (AID 1173); conditions: S. cerevisiae BY4716 growth, OD600, 24 h; higher = more signal, called active from +8 up or from −8 down
[3] = viability profiling in MM1S myeloma cells – cell-based, resazurin fluorescence, basal, 24 h, PK04 Diversity Set, profiling panel (AID 1174); conditions: higher = more signal, called active from +8 up or from −8 down;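 note: MM1S multiple myeloma cell line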
[4] = molecular target: Dihydroorotate dehydrogenase (quinone), mitochondrial (Plasmodium falciparum (isolate 3D7)) (UniProt Q08210); assay: inhibition of P. falciparum DHODH – biochemical, C-terminal His tag, absorbance 600 nm, primary screen (AID 1175); conditions: PfDHODH enzyme, DCIP absorbance 600 nm; higher = more signal, called active from +8 up or from −8 down;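 note: recombinant parasite enzyme with a five histidine tag at its C terminus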
[5] = inhibition of PAO1 biofilm formation – strain PAO1, LB-PBS medium, absorbance 600 nm, primary screen (AID 1176); conditions: P. aeruginosa PAO1 growth/biofilm, A600, 12 h; higher = more signal
[6] = growth modulation of vineyard yeast isolate – strain RM11-1a, OD600, basal, 24 h, primary screen (AID 1177);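 note: cultures grown under basal conditions with no added stressor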; conditions: S. cerevisiae RM11-1a growth, OD600, 24 h; higher = more signal, called active from +8 up or from −8 down
[7] = growth of efflux-deficient E. coli DRC39 – strain DRC39, OD650, 24 h, E. coli filamentation inducers, primary screen (AID 1178);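 note: growth measured as culture turbidity by optical density at 650 nm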; conditions: E. coli DRC39 acrAB, higher = more signal, called active from +8 up or from −8 down
[8] = growth of efflux-deficient E. coli DRC39 – strain DRC39, OD650, 48 h, E. coli filamentation inducers, primary screen (AID 1179);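 note: screen aims at cell division blockers that make cells filament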; conditions: E. coli DRC39 delta-acrAB growth, higher = more signal, called active from +8 up or from −8 down
[9] = viability profiling in RPMI8226 myeloma cells – cell-based, resazurin fluorescence, basal, 24 h, PK04 Diversity Set, profiling panel (AID 1180); conditions: higher = more signal;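 note: RPMI8826 multiple myeloma cell line at 5000 cells per well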
[10] = molecular target: E3 ubiquitin-protein ligase XIAP (Homo sapiens) (UniProt P98170); assay: small molecules binding XIAP protein – biophysical, small-molecule microarray, fluorescence 635 nm, primary screen (AID 1181); conditions: higher = more signal;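 note: score merges 667 nm emission and signal to noise over triplicate slides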
[11] = tested on: XIP peptide (Xip251-270) binding; assay: XIP fragment 251-270 binding compounds – biochemical, small-molecule microarray, fluorescence 635/667 nm, 0.1 µg/mL protein, primary screen (AID 1182); conditions: fluorescent protein binding, 635 nm, higher = more signal, called active from +8 up or from −8 down
XIP peptide (Xip251-270) = assay: compounds binding XIP fragment 251-270 – biochemical, small-molecule microarray, fluorescence 635/667 nm, 0.5 µg/mL protein, primary screen (AID 1183); conditions: fluorescence 635 nm, higher = more signal
[12] = blood-stage malaria parasite viability loss – strain 3D7, DAPI fluorescence, 100 nL, primary screen (AID 1184);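 note: parasites grown inside human red blood cells in medium with human serum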; conditions: P. falciparum 3D7 growth, 3 d, higher = more signal
[13] = molecular target: Homeobox protein Hox-A13 (Mus musculus) (UniProt Q62424); assay: disruptors of Hoxa13 oligonucleotide interaction – biochemical, fluorescence polarization, labeled oligonucleotide, primary screen (AID 1185); conditions: Hoxa13:DNA binding, 15 min, higher = more signal, called active from +8 up or from −8 down
[14] = blockers of DNA damage checkpoint Chk1 activation – imaging, HeLa, hydroxyurea, phospho-Chk1 antibody, percent positive cells, primary screen (AID 1186); conditions: hydroxyurea-induced phospho-Chk1 immunofluorescence imaging, higher = more signal
[15] = blockers of DNA damage checkpoint Chk1 activation – imaging, HeLa, hydroxyurea, phospho-Chk1 nuclear intensity, primary screen (AID 1187); conditions: hydroxyurea-induced phospho-Chk1 immunofluorescence imaging, higher = more signal

Chain of Dihydroorotate dehydrogenase (quinone), mitochondrial (Plasmodium falciparum (isolate 3D7)) (Q08210 whole entry, looked up): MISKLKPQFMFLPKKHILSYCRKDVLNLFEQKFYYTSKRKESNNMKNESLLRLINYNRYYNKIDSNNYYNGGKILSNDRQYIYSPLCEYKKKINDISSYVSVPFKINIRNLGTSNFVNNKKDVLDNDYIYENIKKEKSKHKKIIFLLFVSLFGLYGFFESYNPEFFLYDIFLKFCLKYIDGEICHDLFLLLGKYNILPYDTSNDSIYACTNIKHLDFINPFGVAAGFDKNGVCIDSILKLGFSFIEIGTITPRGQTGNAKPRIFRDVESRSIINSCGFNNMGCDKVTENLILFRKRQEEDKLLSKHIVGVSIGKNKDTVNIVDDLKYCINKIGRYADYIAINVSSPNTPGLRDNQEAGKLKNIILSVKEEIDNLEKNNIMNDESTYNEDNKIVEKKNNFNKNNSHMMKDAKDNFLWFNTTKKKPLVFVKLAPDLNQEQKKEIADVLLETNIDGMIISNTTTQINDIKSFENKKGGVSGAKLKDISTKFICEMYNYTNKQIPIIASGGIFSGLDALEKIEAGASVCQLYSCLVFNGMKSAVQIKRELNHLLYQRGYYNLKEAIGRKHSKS
Chain of Homeobox protein Hox-A13 (Mus musculus) (Q62424 whole entry, looked up): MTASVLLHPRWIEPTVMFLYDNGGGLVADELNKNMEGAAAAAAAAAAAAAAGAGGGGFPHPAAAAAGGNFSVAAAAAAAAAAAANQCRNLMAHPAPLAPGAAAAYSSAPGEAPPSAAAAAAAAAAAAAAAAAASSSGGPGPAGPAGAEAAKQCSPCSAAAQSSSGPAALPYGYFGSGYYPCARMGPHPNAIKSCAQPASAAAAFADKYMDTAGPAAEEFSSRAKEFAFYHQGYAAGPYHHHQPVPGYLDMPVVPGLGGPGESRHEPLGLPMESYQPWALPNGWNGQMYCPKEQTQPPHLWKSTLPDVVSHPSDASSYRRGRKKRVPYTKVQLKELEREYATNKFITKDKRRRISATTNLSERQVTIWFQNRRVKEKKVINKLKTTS
Chain of E3 ubiquitin-protein ligase XIAP (Homo sapiens) (P98170 whole entry, looked up, the tested form may be a part): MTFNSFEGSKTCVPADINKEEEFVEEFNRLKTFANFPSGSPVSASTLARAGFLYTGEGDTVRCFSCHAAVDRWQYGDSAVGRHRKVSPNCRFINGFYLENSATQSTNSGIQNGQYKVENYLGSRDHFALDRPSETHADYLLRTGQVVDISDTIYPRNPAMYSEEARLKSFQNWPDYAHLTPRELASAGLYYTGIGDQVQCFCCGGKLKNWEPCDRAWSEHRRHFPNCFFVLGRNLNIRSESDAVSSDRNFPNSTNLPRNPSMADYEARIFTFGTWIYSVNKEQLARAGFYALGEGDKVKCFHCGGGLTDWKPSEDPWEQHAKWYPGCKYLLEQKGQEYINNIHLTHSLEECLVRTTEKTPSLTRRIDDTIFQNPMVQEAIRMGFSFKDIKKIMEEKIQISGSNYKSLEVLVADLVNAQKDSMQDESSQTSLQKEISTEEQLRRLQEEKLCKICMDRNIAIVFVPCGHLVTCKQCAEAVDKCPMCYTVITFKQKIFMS

SMILES	z-score [1]	z-score [2]	z-score [3]	composite z-score [4]	z-score [5]	z-score [6]	z-score [7]	z-score [8]	z-score [9]	composite z-score [10]	composite z-score [11]	composite z-score (XIP peptide (Xip251-270))	z-score [12]	z-score [13]	z-score [14]	z-score [15]
CC(C)C(=C=CC[C@H](O)c1ccc(OCCO)cc1)CCO	0.933	-1.87 (inactive)	-0.69 (inactive)	-0.324 (inactive)	0.825 (inactive)	-0.269 (inactive)	-0.732 (inactive)	-0.794 (inactive)	-0.0148	0.223	0.427 (inactive)	-0.107	-2.19	-3.96 (inactive)	0.805 (inactive)	0.505 (inactive)
CC(C)N1C(=O)C[C@@](C(=O)NCC(F)(F)F)(c2ccc([N+](=O)[O-])cc2)[C@H]1c1ccc(CO)cc1	-0.228	-0.957 (inactive)	1.26 (inactive)	-0.297 (inactive)	0.255 (inactive)	-1.09 (inactive)	0.818 (inactive)	0.629 (inactive)	0.939	-0.0448	0.0334 (inactive)	0.202	-1.38	-2.67 (inactive)	-0.317 (inactive)	-0.273 (inactive)
Oc1ccc2cc[n+](Cc3sc4ccccc4c3Cl)cc2c1	-1.23	-0.225 (inactive)	-1.42 (inactive)	-0.427 (inactive)	-0.0748 (inactive)	0.474 (inactive)	-0.257 (inactive)	-0.952 (inactive)	-0.624	-0.0095	0.558 (inactive)	0.904	-1.11	-4.76 (inactive)	-0.0224 (inactive)	-0.106 (inactive)
O=C1N(Cc2ccccc2)c2ccccc2[C@@H]2OC(c3ccc(OCCCO)cc3)=N[C@]12CCS(=O)(=O)c1ccccc1	-0.477	1.48 (inactive)	-0.444 (inactive)	-0.244 (inactive)	1.71 (inactive)	2.25 (inactive)	-0.0853 (inactive)	-0.292 (inactive)	-0.18	-0.0918	0.7 (inactive)	0.677	-2.13	1.28 (inactive)	-0.413 (inactive)	-0.77 (inactive)
CCCC[C@@H]1C[C@H]1[C@@H](NC(=O)c1cccs1)c1ccc(-c2ccccc2)cc1	1.13	0.748 (inactive)	0.921 (inactive)	-1.02 (inactive)	1.03 (inactive)	0.822 (inactive)	-0.409 (inactive)	-0.384 (inactive)	0.661	0.416	0.217 (inactive)	-0.319	0.0576	-1.5 (inactive)	0.0111 (inactive)	0.0204 (inactive)
CCOC(=O)C[C@H]1[C@H](OC(=O)c2ccc(C(=O)c3ccccc3)cc2)[C@@H](NC(=O)CC(C)C)c2cc(OCCCO)ccc2N1C(=O)c1ccc2ccccc2n1	0.85	1.1 (inactive)	-0.469 (inactive)	-0.888 (inactive)	0.453 (inactive)	0.8 (inactive)	-0.0708 (inactive)	0.648 (inactive)	-0.0956	-0.102	1.24 (inactive)	0.642	-0.057	-2.72 (inactive)	-0.776 (inactive)	-0.687 (inactive)
O=C1O[C@@H](c2ccccc2)[C@@H](c2ccccc2)N2[C@@H](c3ccccc3OCCO)[C@]3(C(=O)Nc4ccc(C#CC5=CCCCC5)cc43)[C@@H](C(=O)N3CCCCCCC3)[C@H]12	-0.868	0.98 (inactive)	-6.31 (inactive)	-0.35 (inactive)	1.63 (inactive)	1.19 (inactive)	-0.994 (inactive)	-0.576 (inactive)	-4.11	1.56	5.92 (inactive)	0.797	-2	-13.8 (active)	-0.0478 (inactive)	-0.372 (inactive)
COCCOC(=O)N1C(=O)[C@@]2(c3cc(C#CCCO)ccc31)[C@H](C(=O)N1CCCCCCC1)[C@H]1C(=O)O[C@H](c3ccccc3)[C@H](c3ccccc3)N1[C@@H]2c1ccc(OCCO)cc1	0.902	0.849 (inactive)	0.368 (inactive)	0.047 (inactive)	1.56 (inactive)	2.32 (inactive)	-0.0574 (inactive)	0.215 (inactive)	-2.44	1.06	1.29 (inactive)	0.666	-1.5	-11 (active)	-0.201 (inactive)	0.0919 (inactive)
CCOC(=O)C[C@H]1[C@H](OC(=O)c2ccc(C(=O)c3ccccc3)cc2)[C@@H](NC(=O)c2ccccc2)c2cc(OCCCO)ccc2N1C(=O)c1ccc2ccccc2n1	-0.524	0.47 (inactive)	-0.145 (inactive)	-0.0918 (inactive)	0.207 (inactive)	-0.0205 (inactive)	-0.674 (inactive)	-0.374 (inactive)	-0.0826	0.0997	0.0933 (inactive)	0.0113	-1.43	-3.02 (inactive)	0.193 (inactive)	-0.363 (inactive)
